Results: PubChem BioAssay (EPA / NIEHS)
Inconclusive results are not listed. The source made the active and inactive calls. How the source made its calls, unless noted: active means hit-call score of the fitted dose curve at least 0.9, where 1 is the maximum; inactive means score below 0.9.

Tests used:
[1] = ACEA_ER_80hr: ACEA Biosciences xCELLigence Real-Time Cell Analysis on Estrogen Receptor Agonism for Proliferation (AID 2282667; active means hit-call score of the fitted dose curve at least 0.9, where 1 is the maximum); conditions: T47D proliferation, impedance (xCELLigence), 80 h
Method in brief: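 T-47D cells monitored by electrical impedance (xCELLigence) with compound present throughout; 80 h timepoint, positive-direction fitting versus DMSO. Eight-point 1:4 dilutions from 100 uM final, duplicate plates.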

[2] = ATG_CRE_CIS: Attagene CIS-FACTORIAL HepG2 Assay for human cAMP Responsive Element (CRE) binding protein 3 (AID 2282926); conditions: HepG2 CRE cis-reporter, Attagene multiplexed mRNA; actives raise or lower the signal
Method in brief: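 Induced reporter mRNA from a CRE cis element, measured in HepG2 among many multiplexed units at 24 h. Detection used RT-PCR plus capillary electrophoresis of fluorescent fragments; DMSO served as negative control.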

[3] = molecular target: CCAAT/enhancer-binding protein beta (Homo sapiens) (UniProt P17676); experiment: ATG_C_EBP_CIS: Attagene CIS-FACTORIAL HepG2 Assay for human CCAAT/Enhancer Binding Protein (C/EBP) beta (AID 2282927); conditions: HepG2 Attagene cis-factorial transcription factor reporter; actives raise or lower the signal
Method in brief: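 RT-PCR/capillary electrophoresis fluorescence of reporter mRNA, 24 h post-dose, in HepG2 cells carrying transfected cis-promoter reporter units. Bidirectional curve fitting against DMSO baseline captures gain or loss of signal.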

[4] = ATG_CMV_CIS: Attagene CIS-FACTORIAL HepG2 Assay for human CMV (Internal Marker) (AID 2282928); conditions: HepG2 CMV promoter reporter, transcription factor profiling; actives raise or lower the signal;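 further: endpoint acts as a background internal control marker rather than a target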
Method in brief: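 Reporter transcripts from transfected HepG2 cells are isolated after 24 h of chemical dosing, reverse-transcribed and amplified. Fragments labeled with 6-FAM are cut with HpaI and quantified by capillary electrophoresis; DMSO defines baseline.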

[5] = ATG_DR4_LXR_CIS: Attagene CIS-FACTORIAL HepG2 Assay for human Liver X Receptor (LXR), DR4 submotif (AID 2282929); conditions: HepG2 Attagene DR4 cis-reporter, mRNA transcription; actives raise or lower the signal
Method in brief: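 Transiently transfected HepG2 liver cells; cis-regulated reporters; 24 h dosing. RT-PCR plus CE read-out of reporter mRNA. DMSO baseline, bidirectional curve fitting.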

[6] = molecular target: Aryl hydrocarbon receptor (Homo sapiens) (UniProt P35869); experiment: ATG_Ahr_CIS: Attagene CIS-FACTORIAL HepG2 Assay for human Aryl Hydrocarbon Receptor (Ahr) (AID 2282930); conditions: HepG2 AhR cis-factorial reporter transcription; actives raise or lower the signal
Method in brief: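 HepG2 cells transiently transfected with cis-element-driven multiplexed reporter transcription units; endogenous transcription factor activity measured as reporter mRNA 24 h after dosing. RT-PCR, 6-FAM labelling, HpaI digestion, capillary electrophoresis; bidirectional fitting versus DMSO baseline.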

[7] = ATG_AP_1_CIS: Attagene CIS-FACTORIAL HepG2 Assay for human Activator Protein 1 (AP-1) (AID 2282931); conditions: HepG2 Attagene cis-factorial AP-1 reporter mRNA; actives raise or lower the signal
Method in brief: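 We transfected HepG2 cells transiently with a set of cis-regulated reporter transcription units, dosed them for 24 h, and quantified reporter mRNA via RT-PCR and capillary electrophoresis, scoring gain or loss of signal relative to DMSO.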

[8] = molecular target: Transcription factor E2F1 (Homo sapiens) (UniProt Q01094); experiment: ATG_E2F_CIS: Attagene CIS-FACTORIAL HepG2 Assay for human E2F Transcription Factor 1 (AID 2282935); conditions: HepG2 Attagene cis-reporter, E2F reporter RNA transcripts; actives raise or lower the signal
Method in brief: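 First, HepG2 cells were transfected with reporter transcription units. Next, they were dosed for 24 h. Then RNA was isolated, converted to cDNA, PCR-amplified, FAM-labeled, HpaI-digested and analyzed by capillary electrophoresis.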

[9] = ATG_E_Box_CIS: Attagene CIS-FACTORIAL HepG2 Assay for human Enhancer Box (E-box) (AID 2282936); conditions: HepG2 E-box cis-reporter transcription, actives raise or lower the signal
Method in brief: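 Endogenous transcription factor activity was sensed in human HepG2 liver cells through transfected cis-promoter reporter units. After 24 h of dosing, total RNA was reverse-transcribed and reporter cDNA resolved by capillary electrophoresis.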

[10] = ATG_M_61_CIS: Attagene CIS-FACTORIAL HepG2 Assay for M61 Transcription Factor (Internal Marker) (AID 2282937); conditions: HepG2 Attagene CIS-FACTORIAL M61 internal marker reporter; actives raise or lower the signal
Method in brief: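 Multiplexed reporter mRNA assay, HepG2 human hepatoma cells, 24 h treatment. Signal: FAM-labelled, HpaI-digested RT-PCR fragments by CE. Fit: bidirectional, baseline DMSO.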

[11] = ATG_EGR_CIS: Attagene CIS-FACTORIAL HepG2 Assay for human Early Growth Response 1 (EGR1) (AID 2282938); conditions: HepG2 Attagene CIS-FACTORIAL EGR reporter mRNA; actives raise or lower the signal
Method in brief: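 Multiplexed cis-reporter system in human hepatoma HepG2 cells, transiently transfected. Cells are dosed for 24 h; reporter transcripts are amplified, fluorescently tagged and sized by capillary electrophoresis, with DMSO as negative control.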

[12] = ATG_M_19_CIS: Attagene CIS-FACTORIAL HepG2 Assay for M19 Transcription Factor (Internal Marker) (AID 2282939); conditions: HepG2 Attagene CIS-FACTORIAL M19 internal marker reporter; actives raise or lower the signal
Method in brief: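 Chemical-treated HepG2 (24 h) with MRTU constructs; reporter transcripts detected by fluorescent RT-PCR fragment analysis on capillary electrophoresis. Internal background marker, DMSO as baseline.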

[13] = ATG_ERE_CIS: Attagene CIS-FACTORIAL HepG2 Assay for Estrogen Response Element (ERE) (AID 2282940); conditions: HepG2 ERE cis-reporter, Attagene RNA transcript; actives raise or lower the signal
Method in brief: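 Human liver cells (HepG2) bearing transiently transfected, promoter-regulated reporter units were exposed 24 h. Reporter mRNA induction was detected by capillary electrophoresis of labelled RT-PCR products and fitted bidirectionally to DMSO.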

[14] = molecular target: Hepatocyte nuclear factor 3-beta (Homo sapiens) (UniProt Q9Y261); experiment: ATG_FoxA2_CIS: Attagene CIS-FACTORIAL HepG2 Assay for human Forkhead box A2 (FOXA2) (AID 2282942); conditions: HepG2 cis-reporter transcription factor activity, 24 h; actives raise or lower the signal
Method in brief: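 Multiplexed cis-element reporter assay in transiently transfected HepG2. Twenty-four hours post-dosing, RNA was reverse-transcribed, amplified, FAM-labelled, HpaI-digested and separated by CE. Activity gain or loss relative to DMSO.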

[15] = ATG_GATA_CIS: Attagene CIS-FACTORIAL HepG2 Assay for human GATA Binding Protein (AID 2282944); conditions: HepG2 GATA cis-element reporter, Attagene multiplex mRNA; actives raise or lower the signal
Method in brief: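 Transfected cis-reporter HepG2 cells were treated with chemicals for 24 hours. Total RNA was then converted to cDNA, amplified with reporter-specific primers and analysed by fluorescent capillary electrophoresis, using DMSO-treated wells as baseline.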

[16] = ATG_AP_2_CIS: Attagene CIS-FACTORIAL HepG2 Assay for human Activator Protein 2 (AP-2) (AID 2282932); conditions: HepG2 AP-2 cis-reporter, Attagene transcription factor profiling; actives raise or lower the signal
Method in brief: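 Cells (HepG2) transfected with promoter-driven reporter constructs, treated 24 h. Total RNA reverse-transcribed, reporter cDNA PCR-amplified, FAM-labelled by primer extension, digested, resolved by capillary electrophoresis. Activity fitted both directions versus DMSO.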

[17] = molecular target: Retinoic acid receptor alpha (Homo sapiens) (UniProt P10276); experiment: ATG_DR5_RAR_CIS: Attagene CIS-FACTORIAL HepG2 Assay for human Retinoic Acid Receptor Alpha (RARE), DR5 submotif (AID 2282934); conditions: HepG2 Attagene cis-factorial RARE DR5 reporter, mRNA; actives raise or lower the signal
Method in brief: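 HepG2 cells transiently transfected with multiplexed reporter units under cis (DR5 RARE) promoters, so endogenous transcription factor activity is measured. After 24 h compound exposure, reporter mRNA is quantified by RT-PCR with fluorescent labelling and capillary electrophoresis; bidirectional fitting versus DMSO.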

[18] = ATG_Ets_CIS: Attagene CIS-FACTORIAL HepG2 Assay for human Erythroblast Transformation Specific (ETS) (AID 2282941); conditions: HepG2 ETS cis-reporter transcription, actives raise or lower the signal
Method in brief: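 Bidirectional fit versus DMSO of reporter mRNA signal, detected by RT-PCR and capillary electrophoresis in HepG2 cells transiently transfected with cis-element reporters and dosed 24 h.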

[19] = ATG_FoxO_CIS: Attagene CIS-FACTORIAL HepG2 Assay for human Forkhead box O (FoxO) (AID 2282943); conditions: HepG2 Attagene cis-reporter, FoxO element, mRNA; actives raise or lower the signal
Method in brief: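 HepG2 cells transiently transfected with cis-promoter-driven multiple reporter transcription units; 24 h after chemical dosing, reporter mRNA quantified by RT-PCR, fluorescent primer extension, HpaI digestion and capillary electrophoresis. Bidirectional fitting versus DMSO baseline.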

[20] = ATG_BRE_CIS: Attagene CIS-FACTORIAL HepG2 Assay for human Bone Morphogenetic Protein (BMP) Response Element (BRE) (AID 2282933); conditions: HepG2 BMP response element reporter, Attagene transcription factor profiling; actives raise or lower the signal
Method in brief: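 A HepG2 multiplex reporter system measured inducible reporter mRNA 24 h post-dosing. Detection: RT-PCR, 6-FAM primer extension, HpaI digestion, capillary electrophoresis. Activity fitted bidirectionally relative to DMSO.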

Measured: AC50

Sequence of Retinoic acid receptor alpha (Homo sapiens) (P10276 whole entry, looked up): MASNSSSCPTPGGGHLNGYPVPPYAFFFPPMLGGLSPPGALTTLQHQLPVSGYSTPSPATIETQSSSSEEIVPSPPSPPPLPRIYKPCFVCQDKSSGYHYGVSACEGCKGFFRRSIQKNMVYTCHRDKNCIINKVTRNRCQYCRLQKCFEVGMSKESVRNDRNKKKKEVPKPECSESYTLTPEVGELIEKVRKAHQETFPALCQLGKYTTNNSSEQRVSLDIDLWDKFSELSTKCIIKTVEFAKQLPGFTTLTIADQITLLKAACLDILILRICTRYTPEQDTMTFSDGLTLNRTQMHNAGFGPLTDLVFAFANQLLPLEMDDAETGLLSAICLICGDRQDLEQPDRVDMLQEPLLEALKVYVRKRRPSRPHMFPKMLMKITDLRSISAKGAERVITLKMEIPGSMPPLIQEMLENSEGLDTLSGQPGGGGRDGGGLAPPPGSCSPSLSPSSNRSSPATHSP
Sequence of Hepatocyte nuclear factor 3-beta (Homo sapiens) (Q9Y261 whole entry, looked up): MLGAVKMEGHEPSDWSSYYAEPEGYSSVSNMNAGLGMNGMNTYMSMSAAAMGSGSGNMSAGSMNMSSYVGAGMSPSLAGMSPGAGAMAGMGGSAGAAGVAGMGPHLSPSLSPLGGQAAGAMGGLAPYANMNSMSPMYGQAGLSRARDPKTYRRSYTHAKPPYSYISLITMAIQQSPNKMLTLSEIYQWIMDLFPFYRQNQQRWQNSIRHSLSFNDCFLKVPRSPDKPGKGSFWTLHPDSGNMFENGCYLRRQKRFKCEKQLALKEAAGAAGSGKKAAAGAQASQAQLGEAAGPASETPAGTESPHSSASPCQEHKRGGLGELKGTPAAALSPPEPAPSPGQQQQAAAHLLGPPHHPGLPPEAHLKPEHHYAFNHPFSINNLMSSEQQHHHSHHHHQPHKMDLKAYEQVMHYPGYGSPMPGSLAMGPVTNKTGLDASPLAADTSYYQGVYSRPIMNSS
Sequence of Aryl hydrocarbon receptor (Homo sapiens) (P35869 whole entry, looked up): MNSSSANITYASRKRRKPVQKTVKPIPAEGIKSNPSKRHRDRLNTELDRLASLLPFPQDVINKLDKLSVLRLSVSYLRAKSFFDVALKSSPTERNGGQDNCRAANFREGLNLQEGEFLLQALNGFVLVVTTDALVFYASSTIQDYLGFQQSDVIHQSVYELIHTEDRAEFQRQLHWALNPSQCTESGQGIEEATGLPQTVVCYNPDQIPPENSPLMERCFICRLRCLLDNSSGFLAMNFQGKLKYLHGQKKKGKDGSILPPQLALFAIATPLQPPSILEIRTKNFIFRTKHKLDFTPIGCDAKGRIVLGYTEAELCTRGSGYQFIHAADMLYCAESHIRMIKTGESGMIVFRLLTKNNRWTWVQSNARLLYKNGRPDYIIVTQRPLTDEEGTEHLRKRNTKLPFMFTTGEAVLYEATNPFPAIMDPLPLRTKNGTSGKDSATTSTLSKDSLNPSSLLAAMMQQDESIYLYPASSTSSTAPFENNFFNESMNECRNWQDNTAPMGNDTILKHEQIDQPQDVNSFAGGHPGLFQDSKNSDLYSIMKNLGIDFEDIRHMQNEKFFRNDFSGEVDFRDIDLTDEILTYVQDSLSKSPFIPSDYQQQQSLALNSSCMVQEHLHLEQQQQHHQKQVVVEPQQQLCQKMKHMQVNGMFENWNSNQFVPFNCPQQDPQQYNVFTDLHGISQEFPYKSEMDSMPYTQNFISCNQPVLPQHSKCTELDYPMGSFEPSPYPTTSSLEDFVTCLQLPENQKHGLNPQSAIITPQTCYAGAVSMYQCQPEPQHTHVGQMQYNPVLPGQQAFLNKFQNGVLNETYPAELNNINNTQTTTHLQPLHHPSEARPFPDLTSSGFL
Sequence of CCAAT/enhancer-binding protein beta (Homo sapiens) (P17676 whole entry, looked up): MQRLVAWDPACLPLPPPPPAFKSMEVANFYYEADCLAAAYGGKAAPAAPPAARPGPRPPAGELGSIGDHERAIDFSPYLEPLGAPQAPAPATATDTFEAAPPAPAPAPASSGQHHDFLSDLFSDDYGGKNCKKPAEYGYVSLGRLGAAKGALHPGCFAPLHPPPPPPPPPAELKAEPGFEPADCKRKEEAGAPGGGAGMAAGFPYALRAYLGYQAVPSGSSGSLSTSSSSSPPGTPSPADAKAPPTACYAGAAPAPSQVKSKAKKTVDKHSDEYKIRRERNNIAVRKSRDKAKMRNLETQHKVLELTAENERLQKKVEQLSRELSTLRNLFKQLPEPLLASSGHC
Sequence of Transcription factor E2F1 (Homo sapiens) (Q01094 whole entry, looked up): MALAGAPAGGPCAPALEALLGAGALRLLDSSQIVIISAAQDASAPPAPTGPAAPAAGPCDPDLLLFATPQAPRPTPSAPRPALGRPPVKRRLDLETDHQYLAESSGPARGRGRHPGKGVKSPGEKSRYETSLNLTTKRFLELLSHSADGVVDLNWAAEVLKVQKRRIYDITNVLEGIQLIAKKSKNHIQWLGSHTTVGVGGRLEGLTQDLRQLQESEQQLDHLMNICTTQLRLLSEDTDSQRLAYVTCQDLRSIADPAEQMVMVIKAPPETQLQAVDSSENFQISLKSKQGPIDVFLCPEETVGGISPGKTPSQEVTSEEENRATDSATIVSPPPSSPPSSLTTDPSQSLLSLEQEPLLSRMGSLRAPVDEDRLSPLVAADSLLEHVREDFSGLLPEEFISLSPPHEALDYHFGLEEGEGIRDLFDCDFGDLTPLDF

O=C(O)C1CCC(C(=O)O)CC1 (stereo unspecified)
not listed: [16] | [17] | [18] | [19] | [20]
inactive: all other assays above

CC(CC=O)CC(C)(C)C (stereo unspecified)
not listed: [10] | [20]
inactive: all other assays above

CCC[Si](OC)(OC)OC
not listed: [7]
inactive: all other assays above

CC=C(C)C=CC=C(C)C
not listed: [11] | [16]
inactive: all other assays above

C=C(C)C1CC=C(C)CC1 (stereo unspecified)
not listed: [10] | [11] | [16] | [17]
inactive: all other assays above

CC1CCC(=O)C1=O (stereo unspecified)
not listed: [16]
inactive: all other assays above

CCCCCC(=O)OCC
not listed: [20]
inactive: all other assays above

O=C1CCCCCCCCCCC1
not listed: [6] | [9] | [11] | [17] | [19]
inactive: all other assays above

C=Cc1cccc(C)c1
not listed: [7] | [9] | [11]
inactive: all other assays above

C=CC(=O)OCC(C)OCC(C)OCC(C)OC(=O)C=C (stereo unspecified)
active: [4] 77.1 µM | [5] 68.8 µM | [9] 68.6 µM | [18] 60.1 µM | [19] 100 µM
not listed: [7] | [11]
inactive: all other assays above

CC(C)(c1ccccc1)c1ccc(Nc2ccc(C(C)(C)c3ccccc3)cc2)cc1
not listed: [7] | [16] | [20]
inactive: all other assays above

CCCCCCOC(=O)CCCCC(=O)OCCCCCC
active: [13] 27.5 µM
not listed: [6]
inactive: all other assays above

CCOC(=O)/C=C\C(=O)OCC
not listed: [7] | [10]
inactive: all other assays above

Cc1cc(C)n(CO)n1
not listed: [7] | [11] | [17] | [19]
inactive: all other assays above

O=C(O)CCC(=O)O
not listed: [6]
inactive: all other assays above

CC(C)CO
not listed: [6] | [17]
inactive: all other assays above
